RXFP1 antag = RXFP1 (human) relaxin receptor antagonism | Q9HBX9 | HEK293-RXFP1, relaxin-stimulated cAMP HTRF, 30 min; hits give low values | activity change, negative = inhibition, % at 57.5 µM | 0.59% of 350,000 active;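 active = activity change of -60% or lower, but not beyond a set lower limit; inconclusive = change between -60% and -40%, or beyond the set limit; inactive = change above -40%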; note: % is set by controls: 0 for no effect and ±100 for the full control effect
Target sequence (Q9HBX9 whole entry, looked up): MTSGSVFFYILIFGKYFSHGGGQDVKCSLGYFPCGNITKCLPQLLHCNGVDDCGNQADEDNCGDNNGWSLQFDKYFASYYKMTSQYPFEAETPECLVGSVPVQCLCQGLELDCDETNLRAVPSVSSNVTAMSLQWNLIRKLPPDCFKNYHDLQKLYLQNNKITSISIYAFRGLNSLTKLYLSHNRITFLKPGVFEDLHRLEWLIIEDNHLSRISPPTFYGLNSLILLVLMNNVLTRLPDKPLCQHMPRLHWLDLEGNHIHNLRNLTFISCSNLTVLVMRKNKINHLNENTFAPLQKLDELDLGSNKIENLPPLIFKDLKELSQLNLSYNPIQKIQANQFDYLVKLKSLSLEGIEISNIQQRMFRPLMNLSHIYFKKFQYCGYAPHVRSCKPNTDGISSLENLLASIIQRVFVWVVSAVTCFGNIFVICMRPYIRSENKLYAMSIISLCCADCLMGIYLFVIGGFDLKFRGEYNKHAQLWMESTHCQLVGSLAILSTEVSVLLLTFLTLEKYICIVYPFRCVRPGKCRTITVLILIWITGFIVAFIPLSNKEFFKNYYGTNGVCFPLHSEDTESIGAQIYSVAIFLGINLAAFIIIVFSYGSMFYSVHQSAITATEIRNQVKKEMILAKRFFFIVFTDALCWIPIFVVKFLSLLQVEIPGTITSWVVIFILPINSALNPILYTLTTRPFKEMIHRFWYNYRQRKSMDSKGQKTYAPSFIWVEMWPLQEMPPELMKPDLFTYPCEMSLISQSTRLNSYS
gsp agonist = agonists of gsp mutant (McCune-Albright syndrome) | 0.13% of 340,000 active | gsp mutant cells, cAMP HTRF, 30 min | AID 624287 | Potency, µM (top dose mostly 76.9 µM), inactives show top-dose activation (cAMP increase), actives largely listed as activators; active = well fitted activation curve with a large enough effect; inconclusive = small, poorly fitted or top-dose-only effect, or another doubt; inactive = no such curve, though single readings can be large or run the other way; cell line not stated here;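 note: phosphodiesterase inhibitor Ro 20-1724 added with compounds to block cAMP breakdown; potency is the fitted concentration of half-maximal effect; nearly all actives have a fitted effect of over 60% in size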
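Cells in DMEM/10% FBS with G418 were pretreated with compounds in DMSO plus […] (300 uM stock) for 30 min at 37C. cAMP was measured by HTRF (cAMP-d2 plus anti-cAMP antibody-K) after 30 min at room temperature.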
ClpP mod = qHTS Assay for Activators of ClpP; ATP-dependent Clp protease proteolytic subunit (Bacillus subtilis (strain 168)), P80244; purified B. subtilis ClpP, FRET peptide cleavage, 20 min; Potency, µM (highest dose often 57.5 µM), for the others: at the highest dose activity change, negative = active; 1.9% of 340,000 active; AID 651965, 2013; active = well fitted falling curve with a large enough effect; inconclusive = small, poorly fitted or top-dose-only effect; inactive = no such curve, though single readings can be large or run the other way; note: potency is the fitted concentration of half-maximal effect; the source files actives as falling curves though it sought activators and does not explain the sign; nearly all actives have a fitted effect of over 65% in size
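ClpP 10 microg/mL final, pH 8 Tris/KCl buffer with BSA, glycerol, Tween-20; compound pinned in; FRET-FV substrate; RT 20 min; Ex320/Em430; ΔFRET vs ADEP 5.8 microM, DMSO, no enzyme.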
RXFP1 ag = activates the human relaxin receptor RXFP1; HEK293T-RXFP1 cAMP TR-FRET, 30 min; response scale: percent of porcine relaxin response, buffer zero; AID 2676; 0.3% of 370,000 active; Q9HBX9; Potency, µM (series often up to 57.5 µM), for inactives: at the highest dose activation, usual class: activators; active = well fitted activation curve with a large enough effect; inconclusive = small, poorly fitted or top-dose-only effect; note: potency is the fitted concentration of half-maximal effect; % is set by controls: 0 for no effect and ±100 for the full control effect; nearly all actives have a fitted effect of over 60% in size
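Agonist response is measured as cAMP accumulation in an RXFP1-transfected HEK293T line under PDE4 inhibition. Values are scaled between buffer-only and 29 nM porcine relaxin, and EC50s come from standard Hill equation fits.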
Akt phos inh = inhibitors of Akt phosphorylation | activity change, % for hits at 50 µM | 0.32% of 360,000 active | Neuro2A IGF-stimulated pAkt S473 HTRF, 20 min; hits give low values; in the data active = activity change below about -80%; inconclusive = mostly about -51% to -80%; note: % is set by controls: 0 for no effect and ±100 for the full control effect
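Single-point screen (50 µM final compound) in Neuro2A cells stimulated 20 min with 6 nM IGF at 37 deg C. After lysis, Ser473-phosphorylated Akt read by HTRF (ex 330 nm, em 615/665 nm) as the 665/615 ratio.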
gsp antagonist = gsp mutant antagonism. gsp-mutant cells, cAMP HTRF, 30 min. Potency, µM (series often up to 76.9 µM), without a hit: at the top dose activity change, negative = inhibition, hits mostly inhibitors. 0.4% of 340,000 active. AID 624288; calls by dose curve; cell line not stated here;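 note: intracellular cAMP measured with PDE inhibitor Ro 20-1724 present during compound exposure; potency is the fitted concentration of half-maximal effect; % is set by controls: 0 for no effect and ±100 for the full control effect; nearly all actives have a fitted effect of over 65% in size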
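G418-selected cells were plated in DMEM/10% FBS for 16-24 h at 37C, then treated with compounds plus the PDE inhibitor […] (300 uM solution added) for 30 min at 37C. Intracellular cAMP was measured by HTRF after 30 min lysis at room temperature.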
An asterisk follows results filed as active; i = inactive; u = inconclusive; x = not tested or not shown; ! = repeats disagree; [ ] = dose if it differs, or a comment. The list is not random: actives were taken first. Their share in the collection is about 2.7%.

SMILES	RXFP1 antag	gsp agonist	ClpP mod	RXFP1 ag	Akt phos inh	gsp antagonist
CN(CC(=O)Nc1cccc(F)c1)C(=O)C1CC(=O)N(Cc2ccccc2)C1 (stereo not given)	4	-3%	2%	-1%	i	5%
CC(Sc1nccn1C)C(=O)Nc1ccccc1C#N (stereo not given)	x	x	0%	-1%	x	x
CCOC(=O)CCCCC(=O)c1[nH]c(=O)[nH]c1CSc1nc(C)cc(C)n1	-2	u	-2%	5%	i	1%
COCCCn1c(-c2ccccc2)nc2ccccc2c1=O	-11	-4%	-2%	2%	-121%*	-1%
COc1ccc(CCNc2oc(COc3ccc(Cl)cc3)nc2C#N)cc1OC	-64*	x	0%	0%	x	x
COc1cccc2cc(CC(=O)c3ccccc3)c(=O)oc12	8	u	-1%	5%	i	1%
CCOC(=O)/C(C#N)=C/Nc1ccccc1OC	5	-47%	-28%	2%	-98%*	12%
CCC1S/C(=C(\C#N)C(=O)NCc2ccco2)N(c2ccc(Br)cc2)C1=O (stereo not given)	-15	-41%	-13%	2%	-107%*	-2%[15.4 µM]
CC1(CCc2ccccc2)NC(=O)N(Cc2nnc(-c3ccccc3Br)o2)C1=O (stereo not given)	-4	0%	-2%	3%	-108%*	-6%
COc1ccc(Br)c(C(=O)N2CCN(S(=O)(=O)/C=C/c3ccccc3)CC2)c1	-13	-12%[15.4 µM]	28µM*	2%	i	-7%
COC(=O)c1ccc2[nH]c(C)c(CN3CCCC3)c(=O)c2c1	-4	13%	28µM*	2%	i	-5%
Cc1ccc(S(=O)(=O)CC(O)CN2CCCC2=O)cc1 (stereo not given)	0	-60%	-2%	1%	-117%*	12%
CN(CCc1ccccn1)C(=O)Nc1ccc(C(C)(C)C)cc1	7	2%[15.4 µM]	28µM*	0%	i	-4%
CCCSc1ncc(Cl)c(C(=O)NCc2ccc(OC)cc2)n1	-26	x	0%	3%	x	x
O=C(Cn1c(=O)n(-c2ccccc2)c(=O)c2sc3ccccc3c21)NC1CCCC1	x	x	4%	u	x	x
COc1ccc(-c2csc(N3CCN(C(=O)c4ccccc4)CC3)n2)cc1	-24	-32%	-3%	0%	i	35µM*
CN(C)c1ccc(NC(=O)Nc2ccc3c(c2)c(=O)n(C)n3Cc2ccc(Cl)cc2)cc1	x	x	-1%	x	i	x
OC1(c2ccc(OC(F)F)cc2)CSC(=Nc2cccnc2)N1Cc1ccco1 (stereo not given)	-31	-17%	x	4%	i	32µM*
O=C1c2oc3ccc(F)cc3c(=O)c2C(c2cccc([N+](=O)[O-])c2)N1CCCN1CCOCC1 (stereo not given)	-2	x	-8%	0%	x	x
NC(=O)c1c(NC(=O)c2ccccc2)sc2c1CCC2	-6	-15%	x	6%	i	-12%
O=C(CSc1nnc2c(n1)[nH]c1ccccc12)N1CCCCC1	-5	u	x	3%	i	0%
O=c1c2sccc2n(Cc2cc(=O)n3ccccc3n2)c(=O)n1-c1cc(F)ccc1F	6	x	5%	27%	x	x
CCN1C(=O)c2ccc(C(=O)Nc3ncc(C)s3)cc2C1=O	8	8%[15.4 µM]	-2%	4%	i	8%
CCN1CCN(c2cc(C(C)C)nc3c(-c4ccccc4)c(C)nn23)CC1	-29	-6%[15.4 µM]	x	3%	i	-1%
C[C@@H]1CC[C@@]2(OC1)O[C@H]1C[C@H]3[C@@H]4CC[C@H]5C[C@@H](O)CC[C@]5(C)[C@H]4CC(=O)[C@]3(C)[C@H]1[C@@H]2C	-8	x	x	x	x	x
SMILES	RXFP1 antag	gsp agonist	ClpP mod	RXFP1 ag	Akt phos inh	gsp antagonist
CCCCS(=O)(=O)NC1=NCN(CCOC(=O)c2ccccc2)CN1	-15	-1%	-1%	x	-103%*	5%
CCC1(c2ccc(F)cc2)NC(=O)N(CC(=O)Nc2ccc(-c3nc4ccc(C)cc4s3)cc2)C1=O (stereo not given)	-15	6%	7.9µM*	0%	i	-3%
C/C(=C\C(=S)Nc1ccccc1)Nc1ccc2ccccc2c1	6	28%	35µM*	-1%	i	0%
CN(C)c1ccc(/C=C/c2ccnc3c(O)cccc23)cc1	x	x	-1%	x	x	x
CCOC(=O)CCNC(C)C1COc2ccccc2O1 (stereo not given)	7	13%	6.3µM*	4%	i	15%
COc1ccc(-c2cn3cccnc3n2)cc1NC(=O)CC(C)C	3	25%	28µM*	8%	i	-2%
CCN(CC)c1ccc2cc(-c3nnc(-c4cccc(Cl)c4)o3)c(=O)oc2c1	-9	x	28µM*	-2%	x	x
Cc1ccc(N(CC(=O)NCCc2ccc(F)cc2)S(=O)(=O)c2ccc(Cl)c([N+](=O)[O-])c2)c(C)c1	-16	-31%	1%	1%	i	25µM*
COc1ccc(C2C=C(c3ccccc3)Nc3nnnn32)cc1 (stereo not given)	-23	-20%	u	2%	i	2%
CCn1cc(C(=O)OCC(=O)Nc2ccc(C)c(Cl)c2)c(=O)c2ccc(C)nc21	x	x	0%	-1%	x	x
O=C(NCC1(N2CCCCC2)CCCCC1)C1CC(=O)N(c2ccc3c(c2)OCCO3)C1 (stereo not given)	-12	-1%[15.4 µM]	8.9µM*	0%	i	9%
O=C1c2ccccc2C(=O)N1c1ccc(O)cc1	x	x	-2%	x	x	x
Cc1ncsc1C(=O)N1N=C2/C(=C/c3ccccc3)CCCC2C1c1ccccc1 (stereo not given)	-10	0%	35µM*	-1%	i	-20%
CCCN1CCN(CCCNC(=O)Cn2c(-c3cccs3)cc3cc(Cl)ccc32)CC1	-17	x	32µM*	5%	x	x
COC(=O)c1ccccc1N/C=C/C(=O)c1ccc(Br)cc1	-12	-80%	25µM*	0%	i	-29%
O=C(c1cc2cc(Cl)cc(Cl)c2oc1=O)N1CCOCC1	x	0%	22µM*	1%	i	16%
O=C(N/N=C/c1ccccc1)c1[nH]c2ccc(Br)cc2c1-c1ccccc1	-2	7%	22µM*	0%	i	8%
CCOC(=O)Cn1c(CN2CCN(c3ccc(OC)cc3)CC2)nc2c1c(=O)[nH]c(=O)n2C	-1	x	1%	-1%	x	x
O=[N+]([O-])c1ccc(Nc2ccccc2)c2nonc12	2	17%	0%	1%	i	-21%
COC(=O)c1ccccc1NS(=O)(=O)c1cc2c3c(c1)CC(=O)N3CCC2	-14	x	-2%	0%	x	x
